# Source: PubChem BioAssay
# Pf Dd2 inh: Plasmodium falciparum Dd2 growth inhibition; P. falciparum Dd2 growth, SYBR Green, 72 h; Potency, µM (highest dose often 28.9 µM), for the others: at the top dose activity, negative = inhibition, actives largely listed as inhibitors; actives 4.3% (n = 120,000); AID 1347417; active means well fitted inhibition curve with a large enough effect;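 further: plate controls were DMSO vehicle for no effect and reference drug for full effect; nearly all actives have a fitted effect of over 65% in size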
#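 Infected erythrocytes (Dd2, 0.3% parasitemia, 2.5% hematocrit final) are added to compound in RPMI-1640/Albumax II medium, grown 72 h at 37C in low oxygen, then lysed with saponin/Triton-X containing SYBR Green and read by fluorescence.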
# Numbers without * were called inactive; i = inactive; ! = a repeat was not active; [ ] = remark or other dose. This is one part of a sample in which hits are shown more often than they occur. Potency means the concentration at half of the fitted maximal effect.
SMILES,Pf Dd2 inh
O=C(Nc1nc2n(n1)C(c1ccc(F)cc1)C=C(c1ccc(Cl)cc1)N2)c1ccc([N+](=O)[O-])cc1 (stereo not drawn),4µM*
Cc1nn(C)cc1CN(C)CC1(O)CCCN(Cc2ccc(F)cc2)C1=O (stereo not drawn),i
Cc1noc2c(NCCN3CCOCC3)cc(-c3ccc(Cl)cc3)nc12,-13%[44.1 µM]
COc1ccc(C(=O)N2CCOCC3(CN(Cc4ccccc4)C3)C2)c(OC)n1,0.89µM*
CCOc1ccc(CN2CCc3nc(N4CCN(c5ccccc5OC)CC4)ncc3C2)cc1OC,-23%
Cc1cc(C2CCCN2C(=O)c2cc(C)c(C)c(S(N)(=O)=O)c2)on1 (stereo not drawn),-4%
CCN(C1CCOCC1)C1CN(C(=O)C2CCCO2)C1 (stereo not drawn),1%
Cc1ccc2nc(C3CCN(Cc4cccc(-c5cccnc5)c4)CC3)[nH]c(=O)c2c1,8.9µM*!
O=C(Cn1c(=O)oc2ccccc21)NC1CCCN(CCCc2ccccc2)C1 (stereo not drawn),i
CNC(C)c1ccc(Oc2ccccc2)cc1 (stereo not drawn),11µM*
O=C1NCCCCCCN(C(=O)Nc2ccc3c(c2)OCCO3)[C@H]2CCC[C@@H]12,i
O=C(c1ccc2ccccc2n1)N1CCCC(Cc2noc(C3CC3)n2)C1 (stereo not drawn),28%
Cc1cccc(C(=O)N2C[C@@H](Oc3cccnc3)C[C@H]2C(=O)N2CCOCC2)c1,13%
CCCN(CC1CCOC1)C(=O)CCCc1ccccc1 (stereo not drawn),-11%[5.79 µM]
O=C1CCN(C(=O)C2CCN(C(=O)COc3ccc(F)cc3)CC2)CCCCCCN1,14%
O=C(c1cccnc1)N1CC[C@H](c2nnc(Cc3ccccc3)o2)C1,4%[44.1 µM]
CCNC(=O)N[C@H]1C[C@@H](Cc2cc(-c3ccccc3)on2)C1(C)C,-16%[44.1 µM]
CN1CC(=O)N(c2ccccc2)Cc2c(NCCOc3ccccc3)ncnc21,i
O=C([C@@H]1C[C@H](Oc2ccccc2)CN1C(=O)c1ccncc1)N1CCCC1,-14%
OC[C@@H]1O[C@H](CNCc2ccc(F)cc2)[C@H](N2CCCC2)[C@@H]1O,i
COc1cccc(N2CCN(C(=O)C[C@H]3NC(=O)c4ccccc4NC3=O)CC2)c1,-3%
COc1ccc(-c2cc(N3CCC(NC(=O)c4ccc(Cl)cc4)C3)n[nH]2)cc1 (stereo not drawn),i
NC(=O)C1CCN(c2cc(-c3noc([C@@H]4CCCN4Cc4ccc(Cl)cc4)n3)ccn2)CC1,-23%
COC1C(=O)N(C2CCN(C(=O)c3cc4ccccc4[nH]3)CC2)C12CCOCC2 (stereo not drawn),-26%
CCn1c2c(c(=O)n3ncc(C(=O)Nc4ccc(C(=O)OC)cc4)c13)CN(Cc1ccc(OC)cc1)CC2,10µM*
SMILES,Pf Dd2 inh
Cc1cnn(C2(C(=O)O)CCN(S(=O)(=O)c3cnn(C)c3)CC2)c1,-12%
CCNC(=O)CCc1cc2ccc(C)cc2[nH]c1=O,-34%
Cc1noc(C)c1S(=O)(=O)N(C)C1CCc2nn(CC3CC3)c(=O)n2CC1 (stereo not drawn),i
COc1ccc(-c2cc(C[C@H]3CNCC[C@H]3CC(=O)NC(C)C)no2)cc1,i
CCN1C(=O)C(O)(c2c(C)[nH]c3ccccc23)c2ccccc21 (stereo not drawn),9%
CCOC(=O)C1CCN(C(=O)Cn2ncc3c4ccccc4n(Cc4ccccc4F)c3c2=O)CC1,-15%
Cc1cccc(CN2CCCC(O)(CN3CCOCC3)C2=O)c1 (stereo not drawn),-12%
COc1ccccc1C(=O)N1CCCC2(C1)NC(=O)c1ccccc1O2 (stereo not drawn),17%
Cc1nc(CN2Cc3nc(-c4ccccc4)ccc3OCC2=O)cs1,-16%[44.1 µM]
Cc1cn2nc(C(=O)Nc3ccccc3C)cc2c(N(C)Cc2ccccc2)n1,-13%
CN(C)Cc1ccc(-c2cc(-c3ccc(=O)[nH]c3)c3cncn3c2)cc1,3%[44.1 µM]
CCOc1cc(C)c(CN2CCCC(O)(CN(C)C)C2)cc1C(C)C (stereo not drawn),2.8µM*
O=C(NCc1cccc(F)c1)c1cnc2n1CCN(CCc1ccccc1)CC2,28%[44.1 µM]
CCc1ccc(NC(=O)CN2C(=O)NC3(CCC(C)CC3)C2=O)cc1 (stereo not drawn),-18%
COc1ccc(CNC(=O)c2ccc3c(c2)N(Cc2ccccc2)C(=O)c2ccccc2S3=O)cc1 (stereo not drawn),44%
CCOc1c(Br)cc(C2CC(=O)Nc3cc4c(cc32)OCO4)cc1OC (stereo not drawn),3.2µM*
COc1ccc(C(=O)N2CCC3(CC2)C(=O)Nc2ccccc23)cc1,52%
O=C1NCCCCCN(CC2CCCCC2)[C@H]2CCC[C@@H]12,-7%
O=C1CC(c2ccccc2)N(C(=O)CNC(=O)c2ccoc2)CCCCCCN1 (stereo not drawn),-25%
O=C(CCCCCn1c(=O)[nH]c2ccccc2c1=O)N1CCN(c2cccc(C(F)(F)F)c2)CC1,-11%
COC(=O)C1=C(C)N=C2SC=C(CC(=O)NC3CC3)N2C1c1ccc(C)cc1C (stereo not drawn),i
CCOC(=O)CC1c2cc(OCC)c(OCC)cc2CCN1C(=O)Nc1cccc(Cl)c1 (stereo not drawn),-23%
O=c1c2ccccc2n(Cc2c(F)cccc2Cl)c(=O)n1Cc1ccccc1,-2%
CS(=O)(=O)N1C[C@H]2CCN(Cc3c(F)cccc3F)C[C@H]21,-21%
CCCNC(=O)c1c(NC(=O)c2ccc(C)cc2)sc2c1CCCCC2,-2%
SMILES,Pf Dd2 inh
COC(=O)c1cn([C@H]2CO[C@H]3[C@@H]2OC[C@@H]3NC(=O)NC2CCCCC2)nn1,6%[44.1 µM]
O=C1CC(c2ccccc2)N(C(=O)CNC(=O)c2c[nH]c3ccccc23)CCCCCN1 (stereo not drawn),i
O=C1CC(c2ccccc2)N(Cc2ccc3[nH]ccc3c2)CCCCCN1 (stereo not drawn),7.9µM*
Cc1ccc(C)c(CN2CCC(CNC(=O)Nc3ccc(Br)cc3F)CC2)c1,8.9µM*
NCCc1cccc(CN2CCCC(COc3ccccc3F)C2)c1 (stereo not drawn),2µM*
O=C(C1CCCCCC1)N1CCC(n2cc(C3CCCCC3)nn2)CC1,-23%
CC(=O)NC1CC2(CCN(C(C)=O)CC2)Oc2ccccc21 (stereo not drawn),-5%[44.1 µM]
CCOC(=O)C1=C(C)N=C2SC=C(CC(=O)NC3CC3)N2C1c1ccccc1C (stereo not drawn),-2%
Cc1noc2c(NC3CCC(O)CC3)cc(-c3cccs3)nc12 (stereo not drawn),-20%[44.1 µM]
O=C(NC1CCCN(c2cc(-c3ccccc3)[nH]n2)C1)c1ccc2[nH]ccc2c1 (stereo not drawn),-5%
Cc1ccc(C)c(N2CCN(CCCNC(=O)Cn3c(-c4cccs4)cc4ccccc43)CC2)c1,7.9µM*
CCc1cccc(C)c1NC(=O)C1CCCN1S(=O)(=O)c1cccc2nsnc12 (stereo not drawn),5µM*
O=C1Nc2cc(Cl)ccc2C(=O)N2CC[C@H](NS(=O)(=O)c3cccs3)[C@@H]12,i
Cc1cc(C)cc(C(=O)N2CCN(c3cc(-c4ccc(Cl)cc4)[nH]n3)CC2)c1,-5%
COc1cccc(CC(=O)N2CCCC(CN3CCCC3)CC2)c1 (stereo not drawn),1µM*
COc1ccc(CCNC(=O)c2ccc3[nH]c(C)c(C)c3c2)cc1OC,i
O=C(CN1C(=O)C(c2ccccc2)=NC12CCCCC2)NC1CCCC1,-20%
CC(=O)NCCNc1cc(C)c2ccc(Cl)cc2n1,-12%
